Assay outcomes (PubChem)
HTT cytoprotect = cytoprotection in Huntington HTT-Q103 PC12 cell model; 0.14% of 230,000 active; Potency, µM (top dose mostly 56.4 µM), for the others: cytoprotection (ATP increase), hits mostly activators; AID 1471; PC12 HTT-Q103 induced, cytoprotection, ATP luminescence, 40 h; note: potency is the fitted concentration of half-maximal effect; % of control where 0% means no effect; nearly all actives have a fitted effect of over 45% in size
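Quantitative HTS on tebufenozide-induced (100 nM) PC12 cells expressing HTTQ103 exon 1–GFP; compounds tested as a concentration series; survival measured via cellular ATP.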
HttQ103 aggreg = mutant huntingtin aggregation inhibition | Potency, µM (titrated, usually from 46.1 µM), for inactives: top-dose activity change, negative = inhibition, most hits filed as inhibitors | PC12 HttQ103-GFP aggregates, Acumen cytometry, 40 h | 1.1% of 220,000 active | AID 1688; note: potency is the fitted concentration of half-maximal effect; % is set by controls: 0 for no effect and ±100 for the full control effect; nearly all actives have a fitted effect of over 60% in size
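Using laser scanning cytometry, GFP-positive aggregates were counted after lysis of PC12 cells induced with 100 nM tebufenozide to express HTT exon 1 Q103–GFP. Compounds were tested in titration.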
GLA inh pH 4.5 = inhibitors of human alpha-galactosidase A at pH 4.5. P06280. purified enzyme, 4-MU-alpha-Gal fluorescence, pH 4.5. activity change, negative = inhibition, % at 105 µM. 230,000 tested, under 10 active. AID 1467;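 note: 0% = full activity with enzyme and -100% = basal without enzyme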
Target sequence (P06280 whole entry, looked up): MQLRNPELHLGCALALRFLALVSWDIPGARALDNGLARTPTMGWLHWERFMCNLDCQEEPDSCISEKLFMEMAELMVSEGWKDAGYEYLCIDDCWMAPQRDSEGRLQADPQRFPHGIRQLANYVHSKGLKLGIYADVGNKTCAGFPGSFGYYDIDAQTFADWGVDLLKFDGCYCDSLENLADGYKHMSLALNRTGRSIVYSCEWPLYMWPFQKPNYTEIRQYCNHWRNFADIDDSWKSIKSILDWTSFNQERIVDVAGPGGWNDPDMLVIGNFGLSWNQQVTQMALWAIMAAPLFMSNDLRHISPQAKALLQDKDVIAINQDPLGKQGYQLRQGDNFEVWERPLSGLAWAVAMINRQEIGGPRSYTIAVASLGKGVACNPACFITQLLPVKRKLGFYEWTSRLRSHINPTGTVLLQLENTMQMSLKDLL
PKM2 act = increases activity of human pyruvate kinase M2; P14618; 0.34% of 260,000 active; Potency, µM (top dose mostly 57.5 µM), inactives show at the highest dose activation, usual class: activators; purified PKM2, Kinase-Glo ATP luminescence, activation; response scale: 0% is enzyme alone, no compound; note: potency is the fitted concentration of half-maximal effect; % is set by controls: 0 for no effect and ±100 for the full control effect; nearly all actives have a fitted effect of over 55% in size
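ATP formation by purified human PK-M2, quantified via coupled luciferase luminescence after 1 h at room temperature with 0.1 mM ADP and 0.5 mM PEP final.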
aGal spleen mod = inhibits or activates alpha-galactosidase in human spleen homogenate; P06280; human spleen homogenate, 4MU-alpha-Gal fluorescence, 40 min; Potency, µM (highest dose often 80 µM), for inactives: at the top dose activity change, negative = inhibition, most hits filed as inhibitors; 0.008% of 240,000 active;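 note: potency is the fitted concentration of half-maximal effect; 0% = enzyme with vehicle and -100% = no enzyme basal signal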
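Spleen homogenate 1 ug + cpd (titration) + 4-MU-alpha-D-galactopyranoside 1 mM; 37C 40 min; 50 mM citrate/phosphate pH 5.0, 0.01% Tween-20; stop pH 10; fluorescence 365/440; AC50 via Hill.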
The depositor's hits bear a star; ? = inconclusive; . = no result shown; ! = a repeat was not active; [ ] = remark or other dose. Hits are enriched below; roughly 1.2% of the tested compounds scored in any of these assays. Calls come from the whole dose curve; as a rule, active = well fitted curve in the direction sought with a large enough effect; inconclusive = small, poorly fitted or top-dose-only effect, or another doubt; inactive = no such curve, though single readings can be large; an effect the other way counts as inactive or inconclusive.

SMILES	HTT cytoprotect	HttQ103 aggreg	GLA inh pH 4.5	PKM2 act	aGal spleen mod
Cc1[nH]n(-c2ccccc2)c(=O)c1N=Nc1nccs1	-33%	11µM*	1	-2%	3%
COc1ccc(-c2nn(-c3ccccc3)cc2/C=N/NC(=O)c2ccc(Br)o2)cc1	-40%	3.5µM*	2	2%	-6%
FC(F)(F)c1cccc(-n2cccc2/C=N/n2cnnc2)c1	?	5%	-4	20µM*	4%
O=C(c1cnc(N2CCN(c3ccccn3)CC2)c2ccccc12)N1CCN(c2cccc(Cl)c2)CC1	-71%	7.9µM*	9	9%	6%
O=S(=O)(CCc1ccccc1)c1nnnn1-c1ccc(F)cc1Br	26%	.	-10	.	-10%
CCC(C(=O)O)C1OC(C(C)C(O)C(C)C(=O)C(CC)C2OC3(C=CC(O)C4(CCC(C)(C5CCC(O)(CC)C(C)O5)O4)O3)C(C)CC2C)C(C)CC1C (configuration not stated)	-96%	1.8µM*	.	.	.
C=CCNc1nc(-c2sc(NC(C)=O)nc2C)cs1	-34%	13µM*	-1	6%	4%
COc1ccccc1N1CCN(CCCCN2C(=O)c3ccccc3C2=O)CC1	-15%	.	1	.	10µM*!
C/C(=N\NC(=O)C(C)Oc1ccc([N+](=O)[O-])cc1)c1ccccn1 (configuration not stated)	-71%	10µM*	-1	-2%	8%
O=C(O)c1ccc(-c2c3nc(c(-c4ccc(C(=O)O)cc4)c4ccc([n-]4)c(-c4ccc(C(=O)O)cc4)c4nc(c(-c5ccc(C(=O)O)cc5)c5ccc2[n-]5)C=C4)C=C3)cc1.[Mn+3]	.	.	.	.	-3%
CCCCNS(=O)(=O)c1ccc(S(=O)(=O)NCc2ccncc2)cc1	.	7.9µM*	-10	-3%	6%
Cc1ccc(S(=O)(=O)Nc2cc(C)c(O)c(S(=O)(=O)c3ccc(C)cc3)c2)cc1	-19%	?	-5	5%	4%
CC1=CSC2=NS(=O)(=O)CCN12	1%[10 µM]	12%[9.22 µM]	-2	-3%	0%
Cc1cn(C2CC3OCC(NC(=O)C(NC(=O)OC(C)(C)C)C(C)OCc4ccccc4)C3O2)c(=O)[nH]c1=O (configuration not stated)	.	.	.	.	0%
Cc1ccc2c(n1)sc1c(-c3ccccc3)c(C#N)c(N)nc12	-61%	13µM*	-4	-2%	23%
CCOC(=O)c1c(NC(=O)/C=C/c2ccc(C)o2)sc(C)c1C	-31%	-6%	-2	-3%	9%
O=C(NCCC1=CCCCC1)NC12CC3CC(CC(C3)C1)C2	-11%[10 µM]	22µM*	-5	9%	4%
O=C(Cl)c1c(Cl)cccc1Cl	12%	.	.	.	11%
O=c1c2ccccc2[nH]c(=S)n1Cc1cccnc1	-9%	-11%	3	25µM*	-1%
CCN1/C(=C/c2ccc3cc(C)ccc3[n+]2CC)Sc2cc(C)ccc21	-140%	1µM*	-10	-13%	4%
CC(=O)c1cnc2nc(SCc3ccccc3C)nn2c1C	.	.	.	13µM*	.
C[n+]1cn(CC(O)COCc2ccccc2)c2ccccc21 (configuration not stated)	0%	2%	3	-4%	4%
O=C(NNC(=S)Nc1ccccc1)c1cccc(Br)c1	5%	-2%[9.22 µM]	-2	-1%	-23%
COc1ccc(-c2nc3ccccc3n2Cc2ccc(C)cc2)cc1	-74%	?	-6	-3%	7%
CCCNC(=O)CN(c1ccc(F)cc1)S(=O)(=O)c1ccc2c(c1)OCCO2	-4%	9%	-11	2%	-10%
SMILES	HTT cytoprotect	HttQ103 aggreg	GLA inh pH 4.5	PKM2 act	aGal spleen mod
CCCCN(CC)CCNC(=O)c1cc2c(C)nc3ccccc3c2o1	-6%	9%	5	-4%	-3%
CCc1c2c(nc3cccc(OC)c13)OC(CC)C2 (configuration not stated)	-54%	.	3	2%	-7%
Cn1c(=O)n(C)c2cc(S(=O)(=O)Nc3ccccc3)ccc21	-3%[10 µM]	-5%[9.22 µM]	-2	4µM*	0%
O=C(Nc1ccccc1)Nc1ccc(Cl)c([N+](=O)[O-])c1	-9%[0.074 µM]	13µM*	-3	4%	2%
N=c1c2c(n(Cc3ccccc3)c3c1CCC3)CCC2	-59%	8.9µM*	0	-1%	-5%
Cc1ccnc(SCCn2c(Br)nc3c2c(=O)n(C)c(=O)n3C)n1	2%[0.074 µM]	.	.	.	.
CCOc1ccc(-n2c(-c3ccccc3)c[n+]3c2CCC3)cc1	-4%[10 µM]	6.3µM*	-5	-41%	-4%
CCOC(=O)[C@H](CCc1ccccc1)N[C@@H](C)C(=O)N1[C@H](C(=O)O)C[C@H]2CCC[C@@H]21	3.2µM*	4%	4	.	2%[29.1 µM]
O=c1c(Cl)c(Cl)cnn1Cc1ccc(F)cc1	-97%[10 µM]	?	0	?	10%
C=CCCC	-5%	.	.	.	9%
CCc1nc(NCCc2ccccn2)c2nnn(Cc3ccccc3F)c2n1	-11%[10 µM]	14%[9.22 µM]	6	25µM*	8%
COc1cc2nncc(SCc3ccc(Cl)c(Cl)c3)c2cc1OC	-6%[10 µM]	.	.	.	.
CCCCc1nc2c(c3c1C[C@H](C)OC3)CN(S(=O)(=O)c1ccc(C)cc1)CC2	3%[10 µM]	.	6	-8%[11.5 µM]	-14%[17.5 µM]
C=CCN1CCc2c(cc(O)c(O)c2Br)[C@H](c2ccccc2)C1	-11%[1.9 µM]	.	.	.	.
Cc1ccc(NC2=C/C(=N\S(=O)(=O)c3cccs3)c3ccccc3C2=O)c(C)c1	-94%[10 µM]	2.2µM*	1	-6%	-23%
Cc1cc2oc(=O)sc2cc1NS(=O)(=O)c1cccc2cccnc12	.	.	.	32µM*	.
Cc1ccc(-c2c(C#N)c(N)n3c(nc4ccccc43)c2C#N)cc1	-7%[10 µM]	10µM*	-9	5%	-8%
